# Data taken from PubChem BioAssay (NCATS).
# “And” between values parts separate entries of the source, which are not always exact repeats. Equal entries are not always repeated. Records with an inconclusive call do not appear. Entries that show only a call come without a potency. Some compounds were tested as several samples or in several runs, with calls that do not always agree. The source made the active and inactive calls. Calls come from the whole dose curve; as a rule, active = well fitted curve in the direction sought with a large enough effect; inconclusive = small, poorly fitted or top-dose-only effect, or another doubt; inactive = no such curve, though single readings can be large; an effect the other way counts as inactive or inconclusive.
# How the values were obtained:
# HEK293 = test: Cytotoxic Profiling of Annotated Libraries Using Quantitative High-Throughput Screening (AID 1296008); conditions: Five cell lines viability, CellTiter-Glo ATP luminescence, 48-72 h; max response: stronger effect = lower value; note: nearly all actives have a fitted effect of over 60% in size
# Summary of the method: (§1)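 Cytotoxicity was measured as CellTiter-Glo ATP luminescence, read after 10 min at room temperature. Compound treatment of the cells lasted 48 or 72 hr at 37 degrees Celsius in a qHTS format.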
# HaCat [1] = test: as above; conditions: Five cell lines viability, CellTiter-Glo ATP luminescence, 48-72 h; max response: stronger effect = lower value
# Summary of the method: as §1
# KB-3-1 = test: as above; conditions: Five cell lines viability, CellTiter-Glo ATP luminescence, 48-72 h; max response: stronger effect = lower value
# Summary of the method: as §1
# NIH3T3 [2] = test: as above; conditions: Five cell lines viability, CellTiter-Glo ATP luminescence, 48-72 h; max response: stronger effect = lower value
# Summary of the method: as §1
# HACAT [3] = test: qHTS assay to identify novel small-molecules to repurpose for Merkel cell carcinoma treatment (AID 1296009); conditions: MCC and control cell lines, CellTiter-Glo viability, 72 h; at 44.8 µM (top of the series) unless noted; note: nearly all actives have a fitted effect of over 60% in size
# Summary of the method: (§2)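 Cell viability, measured as CellTiter-Glo luminescence, was normalized between DMSO and no-cell wells. The cells had been exposed to 8- or 11-point compound dilutions for 72 hr at 37 degree celsius.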
# HEK293T [4] = test: as above; conditions: MCC and control cell lines, CellTiter-Glo viability, 72 h; at 44.8 µM (top of the series)
# Summary of the method: as §2
# MCC-13 = test: as above; conditions: MCC and control cell lines, CellTiter-Glo viability, 72 h; series mostly up to 46 µM
# Summary of the method: as §2
# MKL-1 = test: as above; conditions: MCC and control cell lines, CellTiter-Glo viability, 72 h; series mostly up to 46 µM
# Summary of the method: as §2
# MKL-2 = test: as above; conditions: MCC and control cell lines, CellTiter-Glo viability, 72 h; series mostly up to 46 µM
# Summary of the method: as §2
# UISO = test: as above; conditions: MCC and control cell lines, CellTiter-Glo viability, 72 h; series mostly up to 46 µM
# Summary of the method: as §2
# WaGa = test: as above; conditions: MCC and control cell lines, CellTiter-Glo viability, 72 h; series mostly up to 46 µM
# Summary of the method: as §2
# C33A = test: Primary qHTS to identify gynecologic anti-cancer compounds using libraries of approved drugs and bioactive compounds (AID 1345084); conditions: Gynecologic cancer cell panel viability, ATPlite luminescence, 48 h; series mostly up to 57.5 µM; note: nearly all actives have a fitted effect of over 55% in size
# Summary of the method: (§3)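 Five-concentration response, 48 h; readout is ATP-driven luciferase luminescence.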
# CAOV3 = test: as above; conditions: Gynecologic cancer cell panel viability, ATPlite luminescence, 48 h; series mostly up to 57.5 µM
# Summary of the method: as §3
# CASKI = test: as above; conditions: Gynecologic cancer cell panel viability, ATPlite luminescence, 48 h; series mostly up to 57.5 µM
# Summary of the method: as §3
# Es-2 = test: as above; conditions: Gynecologic cancer cell panel viability, ATPlite luminescence, 48 h; series mostly up to 57.5 µM
# Summary of the method: as §3
# HeLa = test: as above; conditions: Gynecologic cancer cell panel viability, ATPlite luminescence, 48 h; series mostly up to 57.5 µM
# Summary of the method: as §3
# JEG-3 = test: as above; conditions: Gynecologic cancer cell panel viability, ATPlite luminescence, 48 h; series mostly up to 57.5 µM
# Summary of the method: as §3
# Hek293T [5] = test: as above; conditions: Gynecologic cancer cell panel viability, ATPlite luminescence, 48 h, control line for the selectivity index; series mostly up to 57.5 µM
# Summary of the method: as §3
# MCC-26 = test: qHTS assay to identify novel small-molecules to repurpose for Merkel cell carcinoma treatment (AID 1296009); conditions: MCC and control cell lines, CellTiter-Glo viability, 72 h; series mostly up to 46 µM; note: nearly all actives have a fitted effect of over 60% in size
# Summary of the method: as §2
# NIH3T3 [6] = test: as above; conditions: MCC and control cell lines, CellTiter-Glo viability, 72 h; at 44.8 µM (top of the series) unless noted
# Summary of the method: as §2
# Potency is the fitted concentration of half-maximal effect.
smiles,measurement,setting,value
O=NN(CCCl)C(=O)NCCCl,outcome,HEK293,inactive; activator
same,max response,HaCat [1],-4.95% (inactive)
same,outcome,HaCat [1],inactive
same,max response,KB-3-1,10.2% (inactive) and 5.9% (inactive)
same,max response,NIH3T3 [2],3.76% (inactive) and 1.65% (inactive)
same,outcome,HACAT [3],inactive
same,outcome,HEK293T [4],inactive; activator
same,Potency,MCC-13,inactive
same,Potency,MKL-1,inactive
same,Potency,MKL-2,inactive
same,Potency,UISO,inactive
same,Potency,WaGa,inactive
same,Potency,C33A,inactive
same,Potency,CAOV3,inactive
same,Potency,CASKI,inactive
same,Potency,Es-2,inactive
same,Potency,HeLa,inactive
same,Potency,JEG-3,inactive
COc1cc(Nc2ncc3c(n2)-c2ccc(Cl)cc2C(c2c(F)cccc2OC)=NC3)ccc1C(=O)O,Potency,HEK293,23.1 µM (active)
same,max response,HEK293,-33.7% (inactive)
same,Potency,HaCat [1],16.4 µM (active) and 833 nM (active)
same,Potency,KB-3-1,2.09 µM (active)
same,Potency,NIH3T3 [2],7.43 µM (active)
same,Potency,MKL-2,inactive
same,Potency,UISO,inactive
same,Potency,WaGa,148 nM (active)
same,Potency,C33A,28.2 µM (active) and inactive
same,Potency,CAOV3,31.6 µM (active)
same,Potency,Es-2,inactive
same,Potency,HeLa,inactive
same,Potency,Hek293T [5],inactive
same,Potency,JEG-3,inactive
NC(=O)c1cnccn1,max response,HEK293,-0.963% (inactive)
same,outcome,HEK293,inactive
same,max response,HaCat [1],-6.4% (inactive)
same,outcome,HaCat [1],inactive
same,max response,KB-3-1,-14% (inactive)
same,outcome,KB-3-1,inactive
same,max response,NIH3T3 [2],3.86% (inactive) and 2.38% (inactive)
same,outcome,HACAT [3],inactive
same,outcome,HEK293T [4],inactive
same,Potency,MCC-13,inactive
same,Potency,MKL-1,inactive
same,Potency,MKL-2,inactive
same,Potency,UISO,inactive
same,Potency,WaGa,inactive
same,Potency,C33A,inactive
same,Potency,CAOV3,inactive
same,Potency,CASKI,inactive
same,Potency,Es-2,inactive
same,Potency,HeLa,inactive
same,Potency,Hek293T [5],inactive
same,Potency,JEG-3,inactive
CC(C=CC1=C(C)CCCC1(C)C)=CC=CC(C)=CC(=O)O,max response,HEK293,1.74% (inactive)
same,outcome,HEK293,inactive
same,outcome,HaCat [1],inactive
same,max response,KB-3-1,4.44% (inactive)
same,outcome,KB-3-1,inactive
same,max response,NIH3T3 [2],-0.0926% (inactive)
same,outcome,NIH3T3 [2],inactive
same,outcome,HACAT [3],inactive
same,outcome,HEK293T [4],inactive
same,Potency,MCC-13,inactive
same,Potency,MCC-26,inactive
same,Potency,MKL-1,inactive
same,Potency,MKL-2,inactive
same,outcome,NIH3T3 [6],inactive
same,Potency,UISO,inactive
same,Potency,WaGa,inactive
Cc1cnc(NC(=O)C2=C(O)c3ccccc3S(=O)(=O)N2C)s1,max response,HEK293,-0.932% (inactive)
same,outcome,HEK293,inactive
same,outcome,HaCat [1],inactive
same,max response,KB-3-1,-5.8% (inactive) and -11.4% (inactive) and -4.48% (inactive)
same,max response,NIH3T3 [2],-2.32% (inactive)
same,outcome,NIH3T3 [2],inactive
same,outcome,HACAT [3],inactive
same,outcome,HEK293T [4],inactive
same,Potency,MCC-13,inactive
same,Potency,MCC-26,inactive
same,Potency,MKL-1,inactive
same,Potency,MKL-2,inactive
same,outcome,NIH3T3 [6],inactive
same,Potency,UISO,inactive
same,Potency,WaGa,inactive
same,Potency,C33A,inactive
same,Potency,CAOV3,inactive
same,Potency,CASKI,inactive
same,Potency,Es-2,inactive
same,Potency,HeLa,inactive
same,Potency,Hek293T [5],inactive
same,Potency,JEG-3,inactive
CCCCNc1cc(C(=O)O)cc(S(N)(=O)=O)c1Oc1ccccc1,max response,HEK293,2.91% (inactive)
same,outcome,HEK293,inactive
same,max response,HaCat [1],2.18% (inactive)
same,outcome,HaCat [1],inactive
same,max response,KB-3-1,-8.24% (inactive) and 0.128% (inactive)
same,max response,NIH3T3 [2],1.18% (inactive)
same,outcome,NIH3T3 [2],inactive
same,outcome,HACAT [3],inactive
same,outcome,HEK293T [4],inactive
same,Potency,MCC-13,inactive
same,Potency,MCC-26,inactive
same,Potency,MKL-1,inactive
same,Potency,MKL-2,inactive
same,outcome,NIH3T3 [6],inactive
same,Potency,UISO,inactive
same,Potency,WaGa,inactive
same,Potency,C33A,inactive
same,Potency,CAOV3,inactive
same,Potency,CASKI,inactive
same,Potency,Es-2,inactive
same,Potency,HeLa,inactive
same,Potency,JEG-3,inactive
CC(C)NCC(O)COc1ccc(COCCOC(C)C)cc1 (stereo not given),max response,HEK293,4.07% (inactive) and -17.2% (inactive)
same,max response,HaCat [1],-3.77% (inactive)
same,outcome,HaCat [1],inactive
same,max response,KB-3-1,14.8% (inactive) and -14.7% (inactive) and -10.9% (inactive)
same,max response,NIH3T3 [2],4.85% (inactive)
same,outcome,NIH3T3 [2],inactive
same,outcome,HACAT [3],inactive
same,Potency,MCC-13,inactive
same,Potency,MCC-26,inactive
same,Potency,MKL-1,inactive
same,Potency,MKL-2,inactive
same,outcome,NIH3T3 [6],inactive
same,Potency,UISO,inactive
same,Potency,WaGa,inactive
same,Potency,C33A,inactive
same,Potency,CAOV3,inactive
same,Potency,CASKI,inactive
same,Potency,Es-2,inactive
same,Potency,HeLa,inactive
same,Potency,Hek293T [5],inactive
same,Potency,JEG-3,inactive
Cc1ccnc(NS(=O)(=O)c2ccc(NC(=O)Nc3ccc(S(=O)(=O)Nc4nccc(C)n4)cc3)cc2)n1,Potency,HEK293,0.418 µM (active)
same,max response,HEK293,-3.29% (inactive)
same,Potency,HaCat [1],1.48 µM (active)
same,max response,HaCat [1],-9.99% (inactive)
same,Potency,KB-3-1,2.35 µM (active)
same,outcome,KB-3-1,inactive
same,Potency,NIH3T3 [2],2.09 µM (active)
same,max response,NIH3T3 [2],-7.88% (inactive)
same,Potency,MCC-13,inactive
same,Potency,MCC-26,inactive
same,Potency,MKL-1,inactive
same,Potency,MKL-2,inactive
same,Potency,UISO,inactive
same,Potency,WaGa,inactive
same,Potency,C33A,inactive
same,Potency,CAOV3,inactive
same,Potency,CASKI,inactive
same,Potency,Es-2,inactive
same,Potency,HeLa,inactive
same,Potency,Hek293T [5],inactive
same,Potency,JEG-3,inactive
OC(CN1CCC(Cc2ccc(F)cc2)CC1)c1ccc(Cl)cc1 (stereo not given),max response,HEK293,-10.6% (inactive) and 0.0097% (inactive)
same,max response,HaCat [1],0.0814% (inactive)
same,outcome,HaCat [1],inactive
same,max response,KB-3-1,-3.87% (inactive) and 8.37% (inactive)
same,max response,NIH3T3 [2],0.966% (inactive) and 1.02% (inactive)
same,outcome,HACAT [3],inactive
same,Potency,MCC-13,inactive
same,Potency,MCC-26,inactive
same,Potency,MKL-1,inactive
same,Potency,MKL-2,inactive
same,Potency,UISO,inactive
same,Potency,WaGa,inactive
same,Potency,C33A,inactive
same,Potency,CAOV3,inactive
same,Potency,CASKI,inactive
same,Potency,Es-2,inactive
same,Potency,HeLa,inactive
same,Potency,Hek293T [5],inactive
same,Potency,JEG-3,inactive
O=C(Nc1ccc(F)c(C(F)(F)F)c1)Nc1nnc(-c2ccncc2)s1,max response,HEK293,-22.6% (inactive) and -26.4% (inactive)
same,max response,HaCat [1],2.71% (inactive)
same,outcome,HaCat [1],inactive
same,max response,KB-3-1,-7.12% (inactive) and -14.7% (inactive)
same,max response,NIH3T3 [2],-1.83% (inactive)
same,outcome,NIH3T3 [2],inactive
same,outcome,HACAT [3],inactive
same,Potency,MCC-13,inactive
same,Potency,MCC-26,inactive
same,Potency,MKL-1,inactive
same,Potency,MKL-2,inactive
same,outcome,NIH3T3 [6],inactive
same,Potency,UISO,inactive
same,Potency,WaGa,inactive
same,Potency,C33A,inactive
same,Potency,CAOV3,inactive
same,Potency,CASKI,inactive
same,Potency,Es-2,inactive
same,Potency,HeLa,inactive
same,Potency,Hek293T [5],inactive
same,Potency,JEG-3,inactive
